Experimental findings from PubChem BioAssay (EPA / NIEHS) are described below.

Where “and” joins values, the source holds several entries; their conditions need not be identical. Equal entries are not always repeated. Inconclusive results are not listed. Calls of active or inactive are those of the source. Rule for the calls: active = hit-call score of the fitted dose curve at least 0.9, where 1 is the maximum; inconclusive = response in the unintended direction; inactive = score below 0.9.

Assay [1] concerns the target human Thromboxane A2 Receptor (TXA2), TBXA2R (gene 6915) (UniProt P21731). Put plainly: NVS_GPCR_hTXA2: NovaScreen (NVS) G Protein-Coupled Receptor Assay for human Thromboxane A2 Receptor (TXA2) (AID 2283282).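 Note: actives reduce bound radioligand signal relative to DMSO baseline.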 The essentials:
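Filter scintillation counting of bound radioligand, human platelet protein, 1 h exposure. Single-concentration duplicates (25 uM) first, concentration-response follow-up for actives. Binding loss scored against DMSO baseline.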

Assay [2] has as its target mouse Cholecystokinin, CCK1 Receptor (CCKA), Cckar (gene 12425) (UniProt O08786). Put plainly: NVS_GPCR_mCCKAPeripheral: NovaScreen (NVS) G Protein-Coupled Receptor Assay for mouse Cholecystokinin, CCK1 Receptor (CCKA) (AID 2283285). Summed up:
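Chemicals were first screened in duplicate at 25 uM, with those meeting threshold (e.g., 30% inhibition) retested in singleton concentration series to 50 uM maximum. Binding of radioligand to mouse pancreatic membranes was read after 2 h by filtration and scintillation counting.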

Assay [3] addresses human Opioid Receptor Mu (Opiate Mu), OPRM1 (gene 4988) (UniProt P35372). In words: NVS_GPCR_hOpiate_mu: NovaScreen (NVS) G Protein-Coupled Receptor Assay for human Opioid Receptor Mu (Opiate Mu) (AID 2283290).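 Note: hits lower bound tracer signal versus DMSO meaning displacement of the ligand.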 Summed up: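 Here, radioligand binding to CHO-extracted receptor was measured after 2.5 h using filter-based scintillation detection. Initial single-concentration screening used 25 uM in duplicate with plate controls; confirmed actives went to concentration-response testing.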

The target in assay [4] is rat Gamma-Aminobutyric Acid Type B Receptor (GABBR), Gabbr1 (gene 81657) (UniProt Q9Z0U4). In words: NVS_GPCR_rGABBR: NovaScreen (NVS) G Protein-Coupled Receptor Assay for rat Gamma-Aminobutyric Acid Type B Receptor (GABBR) (AID 2283301). Summed up:
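Rat cortical membrane preparation, competitive radioligand binding for 1 h with filtration and scintillation readout. Actives from duplicate single-point 25 uM screening proceeded to concentration series with 50 uM top concentration.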

Assay [5] concerns the target rat Serotonin, 5-Hydroxytryptamine Receptor 1 (5HT1), Non-Selective Binding, Htr1a (gene 24473) (UniProt P19327). In words: NVS_GPCR_r5HT1_NonSelective: NovaScreen (NVS) G Protein-Coupled Receptor Assay for rat Serotonin, 5-Hydroxytryptamine Receptor 1 (5HT1), Non-Selective Binding (AID 2283286). The essentials: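 Binding of a radioligand to rat cortex membranes is read by filtration and scintillation counting after 1 h. Compounds were screened at 25 uM in duplicate. Actives were then titrated to a top of 50 uM. DMSO is the baseline.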

Assay [6] has as its system rabbit Platelet Activating Factor Receptor (PAF), gene 100354046. Put plainly: NVS_GPCR_rabPAF: NovaScreen (NVS) G Protein-Coupled Receptor Assay for rabbit Platelet Activating Factor Receptor (PAF) (AID 2283287). Summed up: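 Rabbit platelet membrane preparation; radioligand displacement read by filter-based scintillation counting 1 h after dosing, loss of signal versus DMSO. Primary screen in duplicate at 25 uM, actives followed up in concentration series.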

The target in assay [7] is rat Adrenergic, Alpha 1, Non-selective Receptor (Adra1), Adra1a (gene 29412) (UniProt P43140). Put plainly: NVS_GPCR_rAdra1_NonSelective: NovaScreen (NVS) G Protein-Coupled Receptor Assay for rat Adrenergic, Alpha 1, Non-selective Receptor (Adra1) (AID 2283289). The essentials: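 Chemicals first screened in duplicate at 25 uM, then actives tested in concentration series up to 50 uM. Binding measured as displacement of radioligand from rat forebrain membrane receptors, 1 h, filtration with scintillation readout; DMSO baseline.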

Assay [8] concerns the target guinea pig Serotonin, 5-Hydroxytryptamine Receptor 4 (5HT4), HTR4 (gene 100135548) (UniProt O70528). Put plainly: NVS_GPCR_g5HT4: NovaScreen (NVS) G Protein-Coupled Receptor Assay for guinea pig Serotonin, 5-Hydroxytryptamine Receptor 4 (5HT4) (AID 2283294). Summed up: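 Compounds first screened in duplicate at 25 uM, actives followed up in concentration series. Binding measured as displacement of specific radioligand from guinea pig striatal membranes, 1 h, filter-based scintillation read-out versus DMSO baseline.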

In assay [9] the target is rat Serotonin, 5-Hydroxytryptamine Receptor (5HT), Non-Selective Binding, Htr1a (gene 24473) (UniProt P19327). In words: NVS_GPCR_r5HT_NonSelective: NovaScreen (NVS) G Protein-Coupled Receptor Assay for rat Serotonin, 5-Hydroxytryptamine Receptor (5HT), Non-Selective Binding (AID 2283295). Summed up: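 Rat cortex membrane preparation incubated 1 h with radioligand and test chemical; bound radioactivity counted after filtration. Screening began in duplicate at 25 uM with concentration-series follow-up; fitting relative to DMSO.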

In assay [10] the target is rat Adrenergic, Alpha 1A Receptor (Adra1A), Adra1a (gene 29412) (UniProt P43140). Put plainly: NVS_GPCR_rAdra1A: NovaScreen (NVS) G Protein-Coupled Receptor Assay for rat Adrenergic, Alpha 1A Receptor (Adra1A) (AID 2283296). Summed up:
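Filter radiodetection after 1 h competitive binding on CEC-pretreated rat cortical membranes. Duplicate single-point screening at 25 uM; active chemicals retested across concentration series.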

Assay [11] relates to rat Adrenergic, Alpha 1B Receptor (Adra1B), gene 24173. Put plainly: NVS_GPCR_rAdra1B: NovaScreen (NVS) G Protein-Coupled Receptor Assay for rat Adrenergic, Alpha 1B Receptor (Adra1B) (AID 2283297). The essentials: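 Filter-binding radioligand competition on membranes from rat liver, read after 1 h by scintillation counting. Single-concentration duplicate screen at 25 uM, followed by concentration-response on actives, normalised to DMSO.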

Assay [12] concerns the target rat Adrenergic Receptor, Alpha 2 (Adra2), Non-selective Binding, Adra2a (gene 25083) (UniProt P22909). Put plainly: NVS_GPCR_rAdra2_NonSelective: NovaScreen (NVS) G Protein-Coupled Receptor Assay for rat Adrenergic Receptor, Alpha 2 (Adra2), Non-selective Binding (AID 2283299). Summed up: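 Filter-based scintillation counting of radioligand binding to rat cortical membrane receptors, measured 1.25 hours post-dosing; loss of signal versus DMSO indicates displacement. Initial single-concentration duplicate at 25 uM, then concentration series.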

Assay [13] concerns the target human Opioid Receptor Delta 1 (Opiate D1), OPRD1 (gene 4985) (UniProt P41143). In words: NVS_GPCR_hOpiate_D1: NovaScreen (NVS) G Protein-Coupled Receptor Assay for human Opioid Receptor Delta 1 (Opiate D1) (AID 2283280). The essentials: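 Membrane preparations from CHO cells bearing the human receptor were incubated 1 h with test chemical, and bound radioligand was counted after filtration. Actives from 25 uM duplicate screening were retested in concentration-response.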

In assay [14] the target is human Purinergic Receptor P2Y, P2RY1 (gene 5028) (UniProt P47900). In words: NVS_GPCR_hPY2: NovaScreen (NVS) G Protein-Coupled Receptor Assay for human Purinergic Receptor P2Y (AID 2283281). Summed up: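 Filtration scintillation readout of radioligand displacement on U937 extract, measured 1 h post-dosing. Single 25 uM duplicate screen, then singleton concentration series to 50 uM for chemicals passing threshold; DMSO as baseline.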

Assay [15] addresses human Orphanin, Opioid Related Nociceptin Receptor 1 (ORL1), OPRL1 (gene 4987) (UniProt P41146). In words: NVS_GPCR_hORL1: NovaScreen (NVS) G Protein-Coupled Receptor Assay for human Orphanin, Opioid Related Nociceptin Receptor 1 (ORL1) (AID 2283283). Summed up:
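Cell-free binding using HEK293-derived receptor protein: radioligand displacement measured by filter scintillation 1 hour after dosing. Primary testing at 25 uM in duplicate, followed by singleton concentration series up to 50 uM; DMSO served as negative control.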

The target of assay [16] is mouse Cholecystokinin, CCK2 Receptor (CCKB), Cckbr (gene 12426) (UniProt P56481). In words: NVS_GPCR_mCKKBCentral: NovaScreen (NVS) G Protein-Coupled Receptor Assay for mouse Cholecystokinin, CCK2 Receptor (CCKB) (AID 2283293). The essentials:
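Mouse forebrain membrane preparation incubated 2 h with chemical and radioligand; bound radioactivity counted after filtration. Single-concentration duplicate screen at 25 uM, then concentration series to 50 uM max for hits, DMSO as baseline.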

For assay [17], the target named is guinea pig Bradykinin Receptor B2 (BK2), BDKRB2 (gene 100135486) (UniProt O70526). In words: NVS_GPCR_gBK2: NovaScreen (NVS) G Protein-Coupled Receptor Assay for guinea pig Bradykinin Receptor B2 (BK2) (AID 2283292). Summed up: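 Guinea pig ileum membrane preparation incubated 1 h with radioligand and test chemical; bound counts measured after filtration. Primary duplicate screening at 25 uM, then singleton concentration series with a 50 uM top dose; DMSO as baseline.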

Assay [18] relates to 5-hydroxytryptamine receptor 2C (pig). Put plainly: NVS_GPCR_p5HT2C: NovaScreen (NVS) G Protein-Coupled Receptor Assay for pig Serotonin, 5-Hydroxytryptamine Receptor 2C (5HT2C) (AID 2283288). The essentials: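 Radioligand displacement on membranes from pig choroid plexus, detected by filter scintillation counting after 1 h. Tested first at a single 25 uM in duplicate, then in concentration-response for actives; DMSO served as baseline.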

Sequence of human Opioid Receptor Mu (Opiate Mu), OPRM1 (gene 4988) (P35372 whole entry, looked up): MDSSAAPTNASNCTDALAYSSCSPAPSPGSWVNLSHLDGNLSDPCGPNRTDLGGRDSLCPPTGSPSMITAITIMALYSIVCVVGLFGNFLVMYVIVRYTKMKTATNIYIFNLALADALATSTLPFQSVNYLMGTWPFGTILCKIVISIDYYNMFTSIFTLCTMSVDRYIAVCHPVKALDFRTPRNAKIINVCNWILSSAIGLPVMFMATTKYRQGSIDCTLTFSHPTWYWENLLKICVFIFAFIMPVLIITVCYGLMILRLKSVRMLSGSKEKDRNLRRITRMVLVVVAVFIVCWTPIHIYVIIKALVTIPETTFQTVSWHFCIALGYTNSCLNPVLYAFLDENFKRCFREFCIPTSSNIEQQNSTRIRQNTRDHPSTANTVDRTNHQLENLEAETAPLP
Sequence of human Thromboxane A2 Receptor (TXA2), TBXA2R (gene 6915) (P21731 whole entry, looked up): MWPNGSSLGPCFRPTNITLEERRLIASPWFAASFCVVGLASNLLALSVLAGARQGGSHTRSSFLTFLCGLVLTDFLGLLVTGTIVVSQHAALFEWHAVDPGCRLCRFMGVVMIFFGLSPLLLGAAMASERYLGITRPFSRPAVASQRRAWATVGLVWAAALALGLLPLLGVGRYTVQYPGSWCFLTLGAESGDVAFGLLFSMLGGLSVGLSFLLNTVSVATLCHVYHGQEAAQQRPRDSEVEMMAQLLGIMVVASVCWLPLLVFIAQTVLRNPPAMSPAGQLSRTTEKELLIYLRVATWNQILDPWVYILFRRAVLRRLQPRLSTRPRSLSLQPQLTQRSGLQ
Sequence of mouse Cholecystokinin, CCK1 Receptor (CCKA), Cckar (gene 12425) (O08786 whole entry, looked up): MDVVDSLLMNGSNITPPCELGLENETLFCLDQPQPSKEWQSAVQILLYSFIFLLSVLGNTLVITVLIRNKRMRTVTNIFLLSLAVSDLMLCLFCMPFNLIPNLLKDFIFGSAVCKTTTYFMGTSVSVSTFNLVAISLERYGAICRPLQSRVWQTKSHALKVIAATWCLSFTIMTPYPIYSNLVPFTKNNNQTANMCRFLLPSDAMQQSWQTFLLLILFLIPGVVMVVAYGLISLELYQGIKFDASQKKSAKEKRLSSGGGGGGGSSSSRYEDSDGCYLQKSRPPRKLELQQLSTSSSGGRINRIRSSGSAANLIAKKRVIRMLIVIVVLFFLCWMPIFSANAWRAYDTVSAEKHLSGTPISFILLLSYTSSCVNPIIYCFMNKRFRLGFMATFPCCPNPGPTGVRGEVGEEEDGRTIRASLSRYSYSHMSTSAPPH
Sequence of rat Gamma-Aminobutyric Acid Type B Receptor (GABBR), Gabbr1 (gene 81657) (Q9Z0U4 whole entry, looked up): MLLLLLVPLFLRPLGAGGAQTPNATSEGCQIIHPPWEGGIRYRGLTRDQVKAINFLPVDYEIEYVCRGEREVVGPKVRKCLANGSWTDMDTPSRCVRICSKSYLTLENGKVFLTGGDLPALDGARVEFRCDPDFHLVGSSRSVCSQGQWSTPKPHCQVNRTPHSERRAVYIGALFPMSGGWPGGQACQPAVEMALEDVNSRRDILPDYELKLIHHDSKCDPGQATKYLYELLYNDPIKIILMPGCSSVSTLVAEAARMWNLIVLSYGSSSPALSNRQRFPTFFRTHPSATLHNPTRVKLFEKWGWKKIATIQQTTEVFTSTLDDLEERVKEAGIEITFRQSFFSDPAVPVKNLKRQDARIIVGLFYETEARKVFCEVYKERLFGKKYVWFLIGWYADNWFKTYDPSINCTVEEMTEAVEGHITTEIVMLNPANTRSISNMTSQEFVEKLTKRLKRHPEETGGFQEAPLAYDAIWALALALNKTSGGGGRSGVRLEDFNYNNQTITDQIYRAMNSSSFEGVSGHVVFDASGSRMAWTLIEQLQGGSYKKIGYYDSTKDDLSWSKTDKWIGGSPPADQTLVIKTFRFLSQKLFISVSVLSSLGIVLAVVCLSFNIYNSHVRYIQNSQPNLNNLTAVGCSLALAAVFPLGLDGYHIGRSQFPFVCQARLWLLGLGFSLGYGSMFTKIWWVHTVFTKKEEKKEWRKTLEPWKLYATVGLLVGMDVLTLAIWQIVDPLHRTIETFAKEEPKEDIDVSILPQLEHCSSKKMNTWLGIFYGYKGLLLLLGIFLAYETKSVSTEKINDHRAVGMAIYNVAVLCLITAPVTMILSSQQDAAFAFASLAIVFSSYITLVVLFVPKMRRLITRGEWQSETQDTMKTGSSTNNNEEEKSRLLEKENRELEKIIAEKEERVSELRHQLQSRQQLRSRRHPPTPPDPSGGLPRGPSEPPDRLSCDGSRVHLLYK
Sequence of rat Adrenergic, Alpha 1A Receptor (Adra1A), Adra1a (gene 29412) (P43140 whole entry, looked up): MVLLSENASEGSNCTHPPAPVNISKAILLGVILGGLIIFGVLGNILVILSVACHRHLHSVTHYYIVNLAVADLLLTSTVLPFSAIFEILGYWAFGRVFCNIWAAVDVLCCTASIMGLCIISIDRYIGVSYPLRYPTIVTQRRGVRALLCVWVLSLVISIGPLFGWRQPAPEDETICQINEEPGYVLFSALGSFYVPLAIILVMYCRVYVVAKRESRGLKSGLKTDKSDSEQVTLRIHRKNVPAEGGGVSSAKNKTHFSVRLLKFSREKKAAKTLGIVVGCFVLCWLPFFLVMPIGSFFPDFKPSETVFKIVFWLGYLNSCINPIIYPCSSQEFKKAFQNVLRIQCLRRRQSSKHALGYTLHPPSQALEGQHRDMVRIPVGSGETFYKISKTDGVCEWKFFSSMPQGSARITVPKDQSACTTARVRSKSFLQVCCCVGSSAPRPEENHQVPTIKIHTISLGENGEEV
Sequence of rat Adrenergic, Alpha 1, Non-selective Receptor (Adra1), Adra1a (gene 29412) (P43140 whole entry, looked up): as above
Sequence of guinea pig Serotonin, 5-Hydroxytryptamine Receptor 4 (5HT4), HTR4 (gene 100135548) (O70528 whole entry, looked up): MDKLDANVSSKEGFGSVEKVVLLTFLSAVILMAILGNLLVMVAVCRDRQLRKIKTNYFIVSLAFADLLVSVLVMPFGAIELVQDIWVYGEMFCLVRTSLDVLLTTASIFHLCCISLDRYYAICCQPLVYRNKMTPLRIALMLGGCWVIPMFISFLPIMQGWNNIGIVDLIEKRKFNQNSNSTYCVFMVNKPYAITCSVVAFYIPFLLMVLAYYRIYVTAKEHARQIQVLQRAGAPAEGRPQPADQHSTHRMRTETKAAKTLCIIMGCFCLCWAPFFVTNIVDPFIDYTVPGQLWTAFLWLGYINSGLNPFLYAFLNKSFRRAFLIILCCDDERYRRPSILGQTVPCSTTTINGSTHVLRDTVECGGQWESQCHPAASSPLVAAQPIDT
Sequence of rat Serotonin, 5-Hydroxytryptamine Receptor (5HT), Non-Selective Binding, Htr1a (gene 24473) (P19327 whole entry, looked up): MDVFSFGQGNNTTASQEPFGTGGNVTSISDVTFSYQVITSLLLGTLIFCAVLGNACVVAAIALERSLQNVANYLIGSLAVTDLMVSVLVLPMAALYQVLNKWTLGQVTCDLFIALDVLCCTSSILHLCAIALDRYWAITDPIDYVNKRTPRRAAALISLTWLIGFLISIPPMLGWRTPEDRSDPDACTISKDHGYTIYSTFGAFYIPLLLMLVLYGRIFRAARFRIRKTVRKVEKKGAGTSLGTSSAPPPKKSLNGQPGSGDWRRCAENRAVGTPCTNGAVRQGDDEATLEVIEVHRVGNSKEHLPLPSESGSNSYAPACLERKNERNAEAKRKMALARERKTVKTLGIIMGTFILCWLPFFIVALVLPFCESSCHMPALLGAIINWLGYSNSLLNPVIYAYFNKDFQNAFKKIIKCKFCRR
Sequence of rat Serotonin, 5-Hydroxytryptamine Receptor 1 (5HT1), Non-Selective Binding, Htr1a (gene 24473) (P19327 whole entry, looked up): as above
Sequence of mouse Cholecystokinin, CCK2 Receptor (CCKB), Cckbr (gene 12426) (P56481 whole entry, looked up): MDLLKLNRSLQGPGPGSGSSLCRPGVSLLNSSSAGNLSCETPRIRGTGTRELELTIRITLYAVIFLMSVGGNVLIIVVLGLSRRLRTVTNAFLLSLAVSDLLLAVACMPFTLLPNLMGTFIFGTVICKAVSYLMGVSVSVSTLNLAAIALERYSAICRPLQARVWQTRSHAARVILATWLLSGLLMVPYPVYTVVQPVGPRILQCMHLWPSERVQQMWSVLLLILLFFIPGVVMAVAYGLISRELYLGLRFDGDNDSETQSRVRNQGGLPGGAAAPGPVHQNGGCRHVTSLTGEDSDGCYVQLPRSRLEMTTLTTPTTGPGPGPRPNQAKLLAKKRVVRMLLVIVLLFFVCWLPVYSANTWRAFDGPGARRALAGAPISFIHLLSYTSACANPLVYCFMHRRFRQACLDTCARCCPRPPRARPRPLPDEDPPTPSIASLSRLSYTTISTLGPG

Consider `COc1ccc(OC)c(C=O)c1`, for which the result in assay [1] was inactive.
The same measure, in the same setting: in the case of `N#CCc1ccc(Cl)cc1` it was “inactive”.
The term AC50 denotes the concentration at which the activity in the assay is half-maximal. `O=C1C2(Cl)C3(Cl)C4(Cl)C(Cl)(Cl)C5(Cl)C3(Cl)C1(Cl)C5(Cl)C24Cl` (stereo not drawn): the call in assay [2] and in [4] was inactive. In addition, the concentration at half-maximal activity (AC50) in assay [3] is 1.63 µM (active) and 2.66 µM (active) and 1.08 µM (active).
On to `CCN1CCC2(CC1)COc1cc3c(cc12)N(C(=O)c1ccc(-c2ccc(-c4nnc(C)o4)cc2C)cc1)CC3`, for which the molecule was called inactive in [5]. For the same molecule, the concentration at half-maximal activity (AC50) in assay [6] was 12.5 µM (active); in assay [7], 11.9 µM (active); in assay [8], 2.96 µM (active); in [9], 23.4 µM (active); in assay [10], 16.4 µM (active); in assay [11], 10.9 µM (active). Besides, the AC50 in [12] was 18.6 µM (active).
Take `CC(=O)[O][Hg][c]1ccccc1`: the AC50 is 0.848 µM (active) in [13]; 5.96 µM (active) in assay [14]; 5.62 µM (active) in assay [1]; 0.473 µM (active) in assay [15]; 1.65 µM (active) in assay [2]; 16.4 µM (active) in [5]. Also, the concentration at half-maximal activity (AC50) is 38.4 µM (active) in [6]; 18.8 µM (active) in assay [7]; 90.8 nM (active) in assay [3]; 25 µM (active) in assay [16]; 14.2 µM (active) in [8]; 19.8 µM (active) in assay [9]. Moreover, the AC50 in assay [10] was 25 µM (active); in assay [11], 3.43 µM (active); in assay [12], 3.96 µM (active); in [4] it was 38.5 µM (active).
In the case of `O=C(Nc1ccc2[nH]ccc2c1)c1cc2cc(F)ccc2n1Cc1cccc(F)c1`, the outcome in assay [3] and in assay [17] was inactive.
Turning to `CC(C)(C)CC(C)(C)c1ccc(O)cc1`, the concentration at half-maximal activity (AC50) in assay [13] is 8.28 µM (active); in assay [1], 43.7 µM (active); in assay [2] it was 12 µM (active); in [3], 16700 nM (active). In addition, the call in assay [14] and in [16] was inactive.
`CCOC(=O)Nc1cccc(OC(=O)Nc2ccccc2)c1`: the AC50 in [18] was 20.3 µM (active).
